Screening results from PubChem BioAssay.
The list is not random: actives were taken first. Their share in the collection is about 12%.
Cycloheximide cs: affects cycloheximide protein synthesis inhibition readout, counter-screen. max response, %. AID 2314. hit rate 12% among 300,000. cell reporter, cycloheximide protein synthesis inhibition counterscreen; in the data active = max response mostly above about 13%, no sharp cut-off; inactive = mostly below about 14%; also: read at 38.3 µM for the half of the compounds with a filed dose; 0% is about no effect
FMDV antiviral: blocks foot and mouth disease virus | FMDV antiviral cell-based qHTS | Potency, µM (doses to about 57.9 µM), for inactives: top-dose activity change, negative = inhibition, actives largely listed as inhibitors | hit rate 1.2% among 410,000 | AID 1159524; calls by dose curve; tested in HEK293T cells; also: read-out not given here; potency is read from the fitted curve at half-maximal effect; % is scaled to controls: 0 for no effect and ±100 for the full control effect; nearly all actives have a fitted effect of over 45% in size
Shiga inhibitor: inhibitors of Shiga toxin in Vero cells. Vero cells, Shiga toxin protein synthesis inhibition reporter. AID 2315. inhibition, % at 38.7 µM. hit rate 9.2% among 290,000; in the data active = inhibition mostly above about 28%, no sharp cut-off; inactive = mostly below about 43%; also: 0% is about no effect
Sm TGR inh: S. mansoni TGR enzyme inhibition; purified TGR, DTNB reduction, TNB absorbance 405 nm; hit rate 3% among 360,000; Potency, µM (titrated, usually from 114 µM), for the others: at the highest dose activity change, negative = inhibition, usual class: inhibitors; active = well fitted inhibition curve with a large enough effect; inconclusive = small, poorly fitted or top-dose-only effect; inactive = no such curve, though single readings can be large or run the other way; also: potency is read from the fitted curve at half-maximal effect; % is scaled to controls: 0 for no effect and ±100 for the full control effect; nearly all actives have a fitted effect of over 60% in size
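TGR 20 nM + NADPH 100 uM (dispensed conc.), cpd preinc 15 min RT; start with NADPH (500 uM addition) then DTNB (15 mM addition). Kinetic TNB absorbance, 405 nm filter. Four-parameter Hill fit across titration.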
Numbers without * were called inactive; ? = inconclusive; . = not tested or not shown.

SMILES | Cycloheximide cs | FMDV antiviral | Shiga inhibitor | Sm TGR inh
CCSc1nsc(NC(=O)Nc2ccccc2F)n1 | 33* | -2% | 30* | 10%
COc1ccc(C(=O)NCCC2=CCCCC2)cc1OC | 46* | 34% | 75* | 5%
CCCCCc1nc2c(=O)n(C)c3ccccc3c2o1 | 64* | 32% | 123* | 6%
CCN(C(=O)CSc1nc2ccccc2n1CC(=O)Nc1ccc(F)cc1F)c1ccccc1 | . | 5% | . | -1%
Cc1ccc2nc(N(Cc3cccnc3)C(=O)CCOc3ccccc3)sc2c1 | . | -7% | . | ?
CCOC(=O)c1[nH]c2c(c1C)C(=O)CC(c1ccco1)C2 (configuration not stated) | 6 | 0% | 9 | 40µM*
Cc1ccc(-n2ncc(Cl)c2C(=O)NCc2ccccc2)cc1 | 42* | 14% | 58* | 97%
CCC1=NN=C(c2ccc(F)cc2)C(c2c[nH]c3ccccc23)N1O (configuration not stated) | 28 | 2% | 74* | -25%
Cc1ccc(Nc2nc3nonc3nc2Nc2cccc(C(F)(F)F)c2)cc1Cl | . | ? | . | 2%
CCN1CCN(Cc2ccc(OCc3ccccc3)c(OC)c2)CC1 | 49* | . | 105* | 0%
C[C@@]12CCC=C[C@H]1[C@H](c1ccoc1)N(Cc1ccccc1)C2=O | -4 | -7% | -4 | 35µM*
CC(=O)c1sc2nc(C)c3c(c2c1N)CCCC3 | 21* | 14% | 55 | 2%
CCN(CC)C(=O)CSC1=N/C(=C/c2ccco2)C(=O)N1c1ccc(OC)c(Cl)c1 | -2 | -9% | -5 | ?
CSc1ccc(-c2ccco2)nn1 | 25* | 56% | 127* | 10µM*
O=C(NC(=S)NNC(=O)c1ccco1)c1ccc(Br)cc1 | 13 | -12% | 23 | 40µM*
COc1cc(OC)cc(-c2nc3cc(C)ccc3o2)c1 | 58* | 30% | 104* | 7%
COc1ccc(NC(=O)CSc2ccc(-c3cccnc3)nn2)cc1 | -3 | -5% | -6 | 0%
CCOc1ccc(C(=O)Nc2cccc(C(=O)O)c2)cc1Cl | 38* | 8.9µM* | 59* | 15%
CCC1=NN(C(=O)c2cccc(Br)c2)C(O)(c2ccc(Br)cc2)C1 (configuration not stated) | 41* | 0% | 70* | -6%
COc1ccc(-c2ccc(=O)n(CC(=O)NCCc3ccccc3)n2)cc1 | . | 2% | . | 4%
COc1ccc(C2=Nn3c(nnc3-c3ccccc3C)SC2)cc1 | -3 | . | -4 | .
Cc1cc(C(=O)N/N=C/c2ccc3ccccc3c2)n[nH]1 | 23* | 29% | 30* | -1%
Oc1c(Br)cc(C2N=C(c3ccccc3)NO2)cc1Br (configuration not stated) | 26* | 33% | 103* | 50µM*
COc1ccc(/C=N/Nc2cc(C)nc(-n3nc(C)cc3C)n2)cc1 | 2 | 32µM* | 3 | 1%
CC1(C)Cc2nc3sc(C(=O)NCCCO)c(N)c3cc2CS1 | 31* | 53% | 26 | .
SMILES | Cycloheximide cs | FMDV antiviral | Shiga inhibitor | Sm TGR inh
Cc1cccc(Cc2nnc(CCC(=O)N(CC3CC3)CC3CCCO3)o2)c1 (configuration not stated) | 47* | 35% | 58* | -13%
CCOC(=O)N/N=C\c1ccc([N+](=O)[O-])s1 | 10 | -5% | 42 | -35%
COc1cccc(-c2cc3c(c(OC)c2)OCCN(S(=O)(=O)c2ccccc2OC(F)(F)F)C3)n1 | . | 7% | . | .
O=C(Nc1cccc(Cl)c1)OCCOC(=O)Nc1cccc(Cl)c1 | . | -15% | . | .
Cc1ccc(C(=O)Nc2ccc(S(=O)(=O)N3CCCC3)cc2)s1 | 14* | 13% | 50 | 10%
CCOC(=O)CNC(=O)c1ccc(C#CC2(O)CCCCC2)cc1 | 11 | 10% | 89 | 0%
O=C(N/N=C/c1cn(-c2ccccc2)nc1-c1ccc(F)cc1)c1ccc2c(c1)OCO2 | 18* | -29% | 79* | 10%
C/C(=C\C(=O)c1ccc(C)o1)Nc1ccc2c(c1)OCO2 | 23* | 44% | 49* | 1%
Cn1c(=O)n(C)c2cc(N3CCOCC3)c(NC(=O)c3ccc(Cl)cc3)cc21 | . | -12% | . | 0%
CCc1ccc(OCC(=O)Nc2ccncc2)c(Br)c1 | 30* | 8% | . | -3%
CCn1nc(C)c(/C=N\NC(=O)c2ccc3c(c2)OCO3)c1C | 39* | -14% | 83* | -6%
O=C(Nc1nc(-c2cccc3ccccc23)cs1)c1ccc2c(c1)S(=O)(=O)c1ccccc1C2=O | 21* | 31% | 62* | .
CCCn1c(CCC(=O)Nc2ccc(OCC)cc2)nc2cccnc21 | . | 15% | . | -1%
COc1ccccc1-c1nnc(NC(=O)OCC(C)C)s1 | -2 | -5% | -9 | 2%
Cc1cccc(C)c1NC(=O)Cn1c(=O)n(Cc2ccc3c(c2)OCO3)c(=O)c2oc3ccccc3c21 | . | -10% | . | 3%
CCN(CC(=O)Nc1ccc(NC(C)=O)cc1)C(=O)c1ccc2c(c1)OCCO2 | . | 0% | . | -8%
Cc1cc(C2=NNC(=NCc3ccccc3)SC2)c(C)n1-c1c(C)n(C)n(-c2ccccc2)c1=O | -2 | -3% | -5 | -3%
CC(C)CCn1cnc2c(NCc3ccccc3)ncnc21 | 29* | 0% | 37 | 0%
CN(C)c1ccc(Nc2ncnc3sc4c(c23)CCCC4)cc1 | . | ? | . | -2%
Cc1cccc(-n2c(=O)c3c(c4cc(C)ccc4n3C)n(CC(=O)NCCC3=CCCCC3)c2=O)c1 | . | -18% | . | 3%
NC(=O)Cn1c(=O)n(CCCCCC(=O)NCc2ccccc2Cl)c(=O)c2sccc21 | . | -2% | . | 1%
CC(/C=N/Nc1nnc2c(n1)[nH]c1ccccc12)=C\c1ccco1 | 32* | 32% | 65 | ?
CCC(Cn1nnc2ccccc2c1=O)NC(=O)Nc1ccc(C)cc1C (configuration not stated) | . | -8% | . | -3%
Cc1ccc(NC(=O)Nc2cccc3ccccc23)cc1 | 9 | 55% | -10 | 2%
CCC(OC(=O)c1ccco1)C(=O)NCc1ccc(OC)cc1 (configuration not stated) | -5 | 2% | -5 | -11%
SMILES | Cycloheximide cs | FMDV antiviral | Shiga inhibitor | Sm TGR inh
Cc1cccc(C(=O)Nc2ccc3nc(SCC(=O)N4CCCC4)sc3c2)c1 | . | ? | . | -2%
O=C1C(Cl)=C(NCC2CCCO2)C(=O)N1c1ccccc1 (configuration not stated) | -2 | 6% | -17 | 50µM*
CC1CCN(CCCCOc2ccc(C(=O)c3ccccc3)cc2)CC1 | 1 | -16% | -5 | 0%
NCCc1nnc(SCc2ccccc2)o1 | -6 | -11% | -21 | 6%
CCOC(=O)c1ccc(N=Cc2nc3ccccc3n2C)cc1 | 11 | 3% | -6 | -2%
CC1CCN(C(=O)c2ccc3c(c2NCCO)C(=O)c2ccccc2C3=O)CC1 | 3 | ? | -4 | 25%
COC(=O)c1ccccc1NC(=O)Cn1c(CCC(=O)O)ccc1-c1ccc(C)cc1 | . | 7% | . | -6%
O=C(O)CCSc1nc2ccccc2s1 | -8 | 40µM* | -8 | -3%
O=[N+]([O-])c1cccc(-c2ccc(/C=N/NC(=S)Nc3ccccc3)o2)c1 | 14* | -6% | 16 | -4%
O=[N+]([O-])c1cc(Cl)c2cccnc2c1O | 1 | -29% | -21 | .
CC(C)(C)c1ccc(C(=O)NNC(=O)c2ccc(Cl)cc2)cc1 | -3 | 13% | -8 | -3%
COc1ccc(CCNC(=O)c2cc(Nc3cc(C)cc(C)c3)nc3ccccc23)cc1OC | . | -2% | . | -2%
